AC50 and outcome data for 39 compounds are collected here from PubChem BioAssay (EPA / NIEHS).

Structures are written as SMILES. “And” between values parts separate entries of the source, which are not always exact repeats. Identical values can stand only once. Some structures have more than one record in an assay (separate samples or runs), and their calls can disagree. The source made the active and inactive calls. How the source made its calls: active means hit-call score of the fitted dose curve at least 0.9, where 1 is the maximum; inactive means score below 0.9.

Read-out in the test: Interleukin-1 alpha (IL1a), IL1A (gene 3552)
The test can be described thus: BSK_KF3CT_IL1a: BioMAP Diversity Plus: KF3CT Assay for Interleukin-1 alpha (IL1a) Biomarker Activity (AID 2283070). As to conditions: primary human keratinocytes with fibroblasts; actives raise or lower the signal. As to the method: BSK_KF3CT is a cell-based, multiplexed-readout assay that uses keratinocytes and foreskin fibroblasts, a human skin primary cell co-culture, with measurements taken at 24 hours after chemical dosing in a 96-well plate.BSK_KF3CT_IL1a is an assay component measured in the BSK_KF3CT assay. It measures IL-1a antibody related to regulation of gene expression using ELISA technology.Data from the assay component BSK_KF3CT_IL1a was analyzed into 1 assay endpoint. This assay endpoint, BSK_KF3CT_IL1a, was analyzed with bidirectional fitting relative to DMSO as the negative control and baseline of activity. Using a type of binding reporter, gain or loss-of-signal activity can be used to understand changes in the signaling as they relate to the gene IL1A. Furthermore, this assay endpoint can be referred to as a primary readout, because this assay has produced multiple assay endpoints where this one serves a signaling function. To generalize the intended target to other relatable targets, this assay endpoint is annotated to the cytokine intended target family, where the subfamily is interleukins.
The levels of cell surface (or secreted, indicated by the prefix "s") biomarker endpoints were measured by ELISA. Overt cytotoxicity to cells in confluent adherent cultures (all systems other than the BT system) was assessed by measuring total protein levels using sulforhodamine B (SRB) staining in parallel cultures at the time of biomarker measurements, indicated as SRB endpoints. For proliferation assays for adherent cell types, individual cell types are cultured at sub-confluence and relative cell numbers quantified by SRB staining at time points optimized for each system (48 h: 3C and CASM3C systems; 72 h: BT and HDF3CGF systems; 96 h: SAg system). SRB was performed by staining cells with 0.1% SRB after fixation with 10% TCA and reading wells at 560 nm.Viability and proliferation of PBMC (T cells) was quantified by Alamar Blue reduction for the SAg and BT systems. For PBMC viability (referred to as PBMC Cytotoxicity within the assay endpoint names), cells were plated (75,000/well in a 96-well plate) and then chemical samples added for 1 h before addition of activators, SEB and TSST-1 (20 ng/mL final concentration each). Cells were incubated for 90 h. Then, Alamar Blue (20 uL/well) (Invitrogen, Cat DAL1100) was added for 6 h, and the plates were read with a fluorescence microplate reader at 546/580 nm (excitation/emission). For PBMC proliferation, cells were plated and activated as above but incubated for only 16 h prior to addition of Alamar Blue. Plates were read after 6 h.
Consider `C=C1CC/C=C(\C)CC[C@@H]2[C@@H]1CC2(C)C`, for which the AC50 was 29.6 µM (active).

Turning to `CCOC(=O)C=Cc1ccccc1`, the outcome was inactive.

With `Nc1ccc(N)c([N+](=O)[O-])c1`, the result was inactive.

On to `CCn1cc(C(=O)O)c(=O)c2ccc(C)nc21`, for which the outcome was inactive.

Regarding `CCCO[Si](OCCC)(OCCC)OCCC`, the outcome was inactive.

Consider `CC(C)Cc1ccc(C(C)C(=O)O)cc1` (stereo not given), for which the outcome was inactive.

With `CCOC(=O)CCCCCCCCC(=O)OCC`, the result was inactive.

Turning to `C=C(C)C(N)=O`, the outcome was inactive.

Consider `c1ccc(Sc2ccccc2)cc1`, for which the half-maximal activity concentration (AC50) is 30.8 µM (active).

On to `CCCCN(CCO)CCO`, for which the outcome was inactive.

In the case of `CC(C)CCCC(C)(C)O`, the outcome was inactive.

For `CC=CC(=O)C1=C(C)C=CCC1(C)C`, the outcome was inactive.

Take `O=C(O)C(F)(F)C(F)(F)C(F)(F)C(F)(F)C(F)(F)C(F)(F)C(F)(F)C(F)F`: the result was inactive.

In the case of `c1ccc(OCCOc2ccccc2)cc1`, the AC50 was 2.45 µM (active) and the result was inactive.

Consider `CC(=O)OC(C)(C)C1CC=C(C)CC1` (stereo not given), for which the result was inactive.

Regarding `C=C(F)C(=O)OC(C(F)(F)F)C(F)(F)F`, the outcome was inactive.

With `CC(C)(C)c1cccc(O)c1`, the result was inactive.

With `CC(=O)OCC=C(C)CCC=C(C)CCC=C(C)C`, the outcome was inactive.

As for `C=C(C)C(=O)OCCC(F)(F)C(F)(F)C(F)(F)C(F)(F)C(F)(F)C(F)(F)C(F)(F)C(F)(F)F`, the outcome was inactive.

With `O=C(c1ccc(OCCN2CCCCC2)cc1)c1c(-c2ccc(O)cc2)sc2cc(O)ccc12`, the AC50 was 21.8 µM (active).

Turning to `CC(C)(CO)CO`, the result was inactive.

`O=C(O)C(F)(F)OC(F)(F)C(F)(F)OC(F)(F)C(F)(F)C(F)(F)C(F)(F)F`: the result was inactive.

On to `c1ccc2c(c1)-c1ccc3ccc4cccc5cc-2c1c3c45`, for which the result was inactive.

For the compound `C[C@]12CC[C@@H]3c4ccc(O)cc4CC[C@H]3[C@@H]1CC[C@@H]2O`, the result was inactive.

In the case of `O=S(=O)(O)C(F)(F)C(F)(F)OC(F)(F)C(F)(F)F`, the outcome was inactive.

For `CCCCCCCCCCCCS`, the concentration at half-maximal activity (AC50) is 20 µM (active).

Consider `OCC(F)(OC(F)(F)C(F)(OC(F)(F)C(F)(F)C(F)(F)F)C(F)(F)F)C(F)(F)F` (stereo not given), for which the outcome was inactive.

For the compound `CC(=O)CCC=C(C)CCC=C(C)C`, the result was inactive.

On to `CCCCCCCC1CCCC1=O` (stereo not given), for which the result was inactive.

Turning to `CCC(=O)OCC=Cc1ccccc1`, the result was inactive.

Consider `C#C[C@]1(O)CC[C@H]2[C@@H]3CCc4cc(O)ccc4[C@H]3CC[C@@]21C`, for which the outcome was inactive.

On to `COc1ccccc1NC(=O)CC(C)=O`, for which the result was inactive.

On to `COC(=O)c1ccc(C(=O)OC)cc1`, for which the outcome was inactive.

For the compound `CC1(C)[C@H](C=C(Cl)Cl)[C@H]1C(=O)OCc1cccc(Oc2ccccc2)c1`, the result was inactive.

For the compound `CCCCCCCCCC(=O)OCC`, the outcome was inactive.

As for `C=CC(=O)OCC(CO)(COC(=O)C=C)COC(=O)C=C`, the AC50 was 0.517 µM (active).

`O=S1(=O)CC(Cl)(Cl)C(Cl)(Cl)C1`: the concentration at half-maximal activity (AC50) was 1.52 µM (active).

For `CC(=O)c1ccc(C)cc1`, the outcome was inactive.

On to `CC/C(=C(\c1ccccc1)c1ccc(OCCN(C)C)cc1)c1ccccc1`, for which the AC50 is 8.27 µM (active) and 11.2 µM (active).

By AC50 is commonly meant the midpoint of the concentration-response curve, whichever way the signal moves.
